Test [1] addresses Ribosomal protein S6 kinase alpha-6 (Homo sapiens) (UniProt Q9UK32). To be noted: at 1 µM.
For test [2], the target named is T1, Serine/threonine-protein kinase Sgk1 (Homo sapiens) (UniProt O00141).
T1 sequence (whole entry): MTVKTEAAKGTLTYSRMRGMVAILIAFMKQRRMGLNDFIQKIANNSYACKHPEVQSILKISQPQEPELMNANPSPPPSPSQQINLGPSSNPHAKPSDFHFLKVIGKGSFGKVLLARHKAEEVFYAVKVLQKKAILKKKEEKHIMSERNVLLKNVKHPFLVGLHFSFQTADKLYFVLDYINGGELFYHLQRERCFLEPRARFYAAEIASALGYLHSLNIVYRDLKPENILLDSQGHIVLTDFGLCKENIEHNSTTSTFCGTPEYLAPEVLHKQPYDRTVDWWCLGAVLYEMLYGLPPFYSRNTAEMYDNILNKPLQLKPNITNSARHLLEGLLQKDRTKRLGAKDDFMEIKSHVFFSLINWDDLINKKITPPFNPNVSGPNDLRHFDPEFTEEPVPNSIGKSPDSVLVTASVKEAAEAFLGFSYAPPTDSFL
To be noted: at 0.1 µM.

In test [3] the target is T1, Serine/threonine-protein kinase Sgk1 (Homo sapiens). The settings on record: at 1 µM.
The target of test [4] is T2, Serine/threonine-protein kinase Sgk2 (Homo sapiens) (UniProt Q9HBY8).
T2 sequence (whole entry): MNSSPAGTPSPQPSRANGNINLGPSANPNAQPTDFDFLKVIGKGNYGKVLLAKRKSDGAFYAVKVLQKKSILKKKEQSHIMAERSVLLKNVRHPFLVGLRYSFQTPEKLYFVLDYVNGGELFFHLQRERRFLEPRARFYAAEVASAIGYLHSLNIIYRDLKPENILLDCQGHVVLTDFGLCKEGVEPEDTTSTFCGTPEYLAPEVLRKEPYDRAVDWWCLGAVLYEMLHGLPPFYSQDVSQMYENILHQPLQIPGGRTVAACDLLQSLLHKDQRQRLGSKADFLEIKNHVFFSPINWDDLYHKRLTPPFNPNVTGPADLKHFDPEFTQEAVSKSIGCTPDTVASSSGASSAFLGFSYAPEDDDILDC
The settings on record: at 0.1 µM.

The target of test [5] is T2, Serine/threonine-protein kinase Sgk2 (Homo sapiens). To be noted: at 1 µM.
For test [6], the target named is T3, Serine/threonine-protein kinase Sgk3 (Homo sapiens) (UniProt Q96BR1).
T3 sequence (whole entry): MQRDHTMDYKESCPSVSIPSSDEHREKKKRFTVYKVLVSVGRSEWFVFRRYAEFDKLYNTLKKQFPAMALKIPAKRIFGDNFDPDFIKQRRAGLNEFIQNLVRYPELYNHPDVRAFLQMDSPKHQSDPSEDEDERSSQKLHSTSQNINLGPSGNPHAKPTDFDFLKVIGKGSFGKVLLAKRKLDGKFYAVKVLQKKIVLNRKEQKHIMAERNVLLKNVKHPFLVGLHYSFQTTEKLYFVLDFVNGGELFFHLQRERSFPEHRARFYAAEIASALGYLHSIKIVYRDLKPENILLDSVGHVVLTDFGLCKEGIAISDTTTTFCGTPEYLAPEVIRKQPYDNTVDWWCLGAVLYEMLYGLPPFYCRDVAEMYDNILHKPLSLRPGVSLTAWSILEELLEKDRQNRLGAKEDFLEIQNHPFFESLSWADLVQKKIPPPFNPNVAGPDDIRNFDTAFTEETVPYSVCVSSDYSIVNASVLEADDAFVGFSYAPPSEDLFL
To be noted: at 0.1 µM.

In test [7] the target is T3, Serine/threonine-protein kinase Sgk3 (Homo sapiens). The settings on record: at 1 µM.
Test [8] deals with 5'-AMP-activated protein kinase catalytic subunit alpha-1 (Homo sapiens) (UniProt Q13131). To be noted: at 0.1 µM.
Chain of 5'-AMP-activated protein kinase catalytic subunit alpha-1 (Homo sapiens) (Q13131 whole entry, looked up): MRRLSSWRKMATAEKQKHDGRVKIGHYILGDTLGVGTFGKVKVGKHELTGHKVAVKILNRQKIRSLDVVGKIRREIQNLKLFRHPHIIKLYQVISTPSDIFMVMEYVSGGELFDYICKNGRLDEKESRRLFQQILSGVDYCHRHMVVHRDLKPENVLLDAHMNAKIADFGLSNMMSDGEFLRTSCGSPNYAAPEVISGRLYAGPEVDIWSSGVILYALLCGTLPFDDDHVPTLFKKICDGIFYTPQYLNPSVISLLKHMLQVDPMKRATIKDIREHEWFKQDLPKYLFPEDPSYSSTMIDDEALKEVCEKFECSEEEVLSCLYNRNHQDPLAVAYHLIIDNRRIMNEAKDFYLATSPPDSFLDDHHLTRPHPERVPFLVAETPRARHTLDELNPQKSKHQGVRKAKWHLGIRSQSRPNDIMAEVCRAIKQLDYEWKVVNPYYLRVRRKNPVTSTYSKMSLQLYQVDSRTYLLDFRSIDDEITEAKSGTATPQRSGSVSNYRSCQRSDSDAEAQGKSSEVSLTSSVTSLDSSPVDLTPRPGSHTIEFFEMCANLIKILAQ
Test [9] shares this target. To be noted: at 1 µM.
Test [10] has as its target 5'-AMP-activated protein kinase catalytic subunit alpha-2 (Homo sapiens) (UniProt P54646). To be noted: at 0.1 µM.
The target is the same in test [11]. The settings on record: at 1 µM.
Test [12] deals with T4, NUAK family SNF1-like kinase 1 (Homo sapiens) (UniProt O60285).
T4 sequence (whole entry): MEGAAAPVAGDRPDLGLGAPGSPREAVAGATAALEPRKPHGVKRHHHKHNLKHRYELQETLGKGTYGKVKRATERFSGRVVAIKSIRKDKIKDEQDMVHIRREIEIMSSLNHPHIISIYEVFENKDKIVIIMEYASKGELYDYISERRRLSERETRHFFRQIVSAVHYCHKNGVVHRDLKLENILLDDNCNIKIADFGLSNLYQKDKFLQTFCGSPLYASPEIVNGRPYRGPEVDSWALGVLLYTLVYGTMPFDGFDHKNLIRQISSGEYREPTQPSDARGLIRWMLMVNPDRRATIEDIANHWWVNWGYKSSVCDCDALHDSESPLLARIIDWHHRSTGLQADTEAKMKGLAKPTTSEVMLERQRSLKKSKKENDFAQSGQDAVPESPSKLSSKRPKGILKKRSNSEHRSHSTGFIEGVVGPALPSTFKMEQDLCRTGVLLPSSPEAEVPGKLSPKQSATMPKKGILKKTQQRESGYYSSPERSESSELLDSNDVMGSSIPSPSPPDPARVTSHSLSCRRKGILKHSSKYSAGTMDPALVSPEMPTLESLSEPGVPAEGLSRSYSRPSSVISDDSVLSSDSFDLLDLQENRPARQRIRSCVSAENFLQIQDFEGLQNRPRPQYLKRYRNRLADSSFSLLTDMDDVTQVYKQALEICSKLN
To be noted: at 0.1 µM.

The target of test [13] is T4, NUAK family SNF1-like kinase 1 (Homo sapiens). The settings on record: at 1 µM.
Test [14] addresses T5, Serine/threonine-protein kinase BRSK1 (Homo sapiens) (UniProt Q8TDC3).
T5 sequence (whole entry): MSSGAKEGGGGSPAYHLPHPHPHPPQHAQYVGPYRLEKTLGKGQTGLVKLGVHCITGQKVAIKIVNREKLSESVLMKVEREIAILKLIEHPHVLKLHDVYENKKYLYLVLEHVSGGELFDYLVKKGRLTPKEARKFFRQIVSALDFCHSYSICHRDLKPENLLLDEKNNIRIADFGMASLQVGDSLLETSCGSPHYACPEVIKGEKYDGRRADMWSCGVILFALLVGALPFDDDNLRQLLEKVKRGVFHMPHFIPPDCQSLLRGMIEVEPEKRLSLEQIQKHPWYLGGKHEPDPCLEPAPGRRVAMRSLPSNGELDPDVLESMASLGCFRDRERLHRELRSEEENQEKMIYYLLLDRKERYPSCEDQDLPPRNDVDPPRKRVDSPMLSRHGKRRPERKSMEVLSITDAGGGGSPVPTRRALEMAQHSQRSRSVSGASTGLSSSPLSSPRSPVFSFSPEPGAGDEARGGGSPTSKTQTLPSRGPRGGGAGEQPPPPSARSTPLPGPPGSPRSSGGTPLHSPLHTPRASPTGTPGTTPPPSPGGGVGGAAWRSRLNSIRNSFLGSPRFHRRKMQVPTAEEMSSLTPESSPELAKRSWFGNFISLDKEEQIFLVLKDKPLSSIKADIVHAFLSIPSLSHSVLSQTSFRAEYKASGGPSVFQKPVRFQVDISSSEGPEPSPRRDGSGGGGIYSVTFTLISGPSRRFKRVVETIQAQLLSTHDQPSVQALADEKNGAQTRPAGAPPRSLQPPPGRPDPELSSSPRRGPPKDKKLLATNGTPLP
The settings on record: at 0.1 µM.

Test [15] has as its target T5, Serine/threonine-protein kinase BRSK1 (Homo sapiens). The settings on record: at 1 µM.
For test [16], the target named is T6, Serine/threonine-protein kinase BRSK2 (Homo sapiens) (UniProt Q8IWQ3).
T6 sequence (whole entry): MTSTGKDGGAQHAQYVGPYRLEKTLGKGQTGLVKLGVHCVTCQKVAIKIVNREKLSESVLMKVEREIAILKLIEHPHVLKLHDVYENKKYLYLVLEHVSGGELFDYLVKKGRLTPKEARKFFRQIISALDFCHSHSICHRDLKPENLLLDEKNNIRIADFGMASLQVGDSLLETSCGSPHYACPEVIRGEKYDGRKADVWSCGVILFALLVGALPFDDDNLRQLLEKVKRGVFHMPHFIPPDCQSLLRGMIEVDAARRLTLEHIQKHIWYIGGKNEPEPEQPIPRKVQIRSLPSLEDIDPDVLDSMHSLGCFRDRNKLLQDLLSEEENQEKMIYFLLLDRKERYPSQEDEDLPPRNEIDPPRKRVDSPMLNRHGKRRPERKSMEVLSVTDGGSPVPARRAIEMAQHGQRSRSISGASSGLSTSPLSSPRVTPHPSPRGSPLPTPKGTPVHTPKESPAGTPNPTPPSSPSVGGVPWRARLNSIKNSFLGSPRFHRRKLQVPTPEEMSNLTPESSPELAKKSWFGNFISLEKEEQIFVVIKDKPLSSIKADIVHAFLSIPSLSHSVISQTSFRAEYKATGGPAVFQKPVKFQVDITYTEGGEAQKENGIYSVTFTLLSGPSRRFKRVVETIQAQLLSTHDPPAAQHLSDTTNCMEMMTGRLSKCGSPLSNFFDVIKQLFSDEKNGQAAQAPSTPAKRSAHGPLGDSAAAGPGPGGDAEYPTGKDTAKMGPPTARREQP
To be noted: at 0.1 µM.

Test [17] addresses T6, Serine/threonine-protein kinase BRSK2 (Homo sapiens). The settings on record: at 1 µM.
Test [18] addresses Calcium/calmodulin-dependent protein kinase type 1D (Homo sapiens) (UniProt Q8IU85). To be noted: at 0.1 µM.
For test [19] the target is unchanged. The settings on record: at 1 µM.
The target of test [20] is Calcium/calmodulin-dependent protein kinase type II subunit alpha (Homo sapiens) (UniProt Q9UQM7). The settings on record: at 0.1 µM.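 Note: reported values are averages (mean inhibition of CAMK2A).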
Chain of Calcium/calmodulin-dependent protein kinase type II subunit alpha (Homo sapiens) (Q9UQM7 whole entry): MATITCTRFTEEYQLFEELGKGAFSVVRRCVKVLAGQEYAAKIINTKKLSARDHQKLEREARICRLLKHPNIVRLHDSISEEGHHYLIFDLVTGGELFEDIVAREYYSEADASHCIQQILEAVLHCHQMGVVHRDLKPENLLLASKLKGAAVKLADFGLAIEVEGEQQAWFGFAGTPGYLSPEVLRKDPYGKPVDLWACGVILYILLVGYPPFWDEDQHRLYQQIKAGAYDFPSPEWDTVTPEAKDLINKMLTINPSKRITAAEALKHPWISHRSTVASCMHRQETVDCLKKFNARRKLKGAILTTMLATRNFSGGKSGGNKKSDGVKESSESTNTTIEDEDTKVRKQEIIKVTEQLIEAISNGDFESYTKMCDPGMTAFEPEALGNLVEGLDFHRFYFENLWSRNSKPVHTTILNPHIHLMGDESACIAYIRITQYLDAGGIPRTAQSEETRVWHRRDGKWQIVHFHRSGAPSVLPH

From ChEMBL document CHEMBL1961873, “Compounds: GSK PKIS; Assays: Nanosyn kinase panel” (2012) come the findings set out here.

Molecules are shown by their SMILES.

Chain of Ribosomal protein S6 kinase alpha-6 (Homo sapiens) (Q9UK32 whole entry): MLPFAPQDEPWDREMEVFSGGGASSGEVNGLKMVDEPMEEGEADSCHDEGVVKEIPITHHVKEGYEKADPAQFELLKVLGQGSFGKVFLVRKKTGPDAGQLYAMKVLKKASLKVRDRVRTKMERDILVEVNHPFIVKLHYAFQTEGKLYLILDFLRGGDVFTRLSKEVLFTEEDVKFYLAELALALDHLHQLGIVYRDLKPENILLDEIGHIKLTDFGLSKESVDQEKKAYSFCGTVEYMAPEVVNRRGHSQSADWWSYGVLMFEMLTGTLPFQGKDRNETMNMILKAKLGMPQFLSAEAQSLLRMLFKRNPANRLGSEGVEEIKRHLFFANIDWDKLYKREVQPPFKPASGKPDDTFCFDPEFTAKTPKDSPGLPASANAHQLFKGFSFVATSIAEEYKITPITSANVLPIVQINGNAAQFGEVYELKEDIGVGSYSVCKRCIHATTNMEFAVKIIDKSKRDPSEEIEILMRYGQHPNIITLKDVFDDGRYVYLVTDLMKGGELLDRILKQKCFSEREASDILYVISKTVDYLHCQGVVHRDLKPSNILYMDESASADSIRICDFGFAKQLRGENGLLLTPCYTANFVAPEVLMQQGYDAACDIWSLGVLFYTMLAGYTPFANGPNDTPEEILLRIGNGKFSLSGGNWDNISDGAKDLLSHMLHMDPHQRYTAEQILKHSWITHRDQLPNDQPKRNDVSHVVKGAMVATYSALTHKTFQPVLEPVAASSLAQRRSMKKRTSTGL
Chain of 5'-AMP-activated protein kinase catalytic subunit alpha-2 (Homo sapiens) (P54646 whole entry, looked up): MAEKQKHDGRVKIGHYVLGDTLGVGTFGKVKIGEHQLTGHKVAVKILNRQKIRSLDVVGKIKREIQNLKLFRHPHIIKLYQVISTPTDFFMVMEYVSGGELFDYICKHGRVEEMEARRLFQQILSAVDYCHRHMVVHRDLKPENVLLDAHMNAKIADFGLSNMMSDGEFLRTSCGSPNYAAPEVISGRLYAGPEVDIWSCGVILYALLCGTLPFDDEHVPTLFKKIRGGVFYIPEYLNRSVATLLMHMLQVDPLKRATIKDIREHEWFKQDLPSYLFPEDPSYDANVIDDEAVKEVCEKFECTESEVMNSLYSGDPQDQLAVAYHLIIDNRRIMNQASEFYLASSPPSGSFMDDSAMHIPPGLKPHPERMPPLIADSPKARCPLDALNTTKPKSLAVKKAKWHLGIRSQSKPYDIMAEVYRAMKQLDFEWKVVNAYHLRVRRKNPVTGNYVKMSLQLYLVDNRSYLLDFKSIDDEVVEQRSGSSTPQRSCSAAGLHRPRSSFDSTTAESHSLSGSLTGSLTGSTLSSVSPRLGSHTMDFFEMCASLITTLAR
Chain of Calcium/calmodulin-dependent protein kinase type 1D (Homo sapiens) (Q8IU85 whole entry, looked up): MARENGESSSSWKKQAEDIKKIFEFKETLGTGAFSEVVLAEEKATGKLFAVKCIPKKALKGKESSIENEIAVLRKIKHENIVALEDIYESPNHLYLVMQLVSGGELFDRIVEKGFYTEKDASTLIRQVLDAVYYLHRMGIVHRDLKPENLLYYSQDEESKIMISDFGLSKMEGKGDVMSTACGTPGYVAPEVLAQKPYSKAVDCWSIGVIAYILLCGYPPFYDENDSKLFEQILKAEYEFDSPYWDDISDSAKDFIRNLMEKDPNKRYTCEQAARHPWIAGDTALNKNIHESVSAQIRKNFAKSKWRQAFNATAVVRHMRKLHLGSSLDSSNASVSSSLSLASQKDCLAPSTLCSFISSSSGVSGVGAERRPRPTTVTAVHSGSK

On to `Cc1ccc2c(c1)/C(=N/Nc1ccc(S(N)(=O)=O)cc1)C(=O)N2`, for which the inhibition in test [1] was 2.46%; in test [2], 0.97%; in test [3] it was 1.07%; in test [4], 1.13%; in [5] it was 0.76%; in test [6] it was -0.94%. Moreover, the inhibition is -1.14% in test [7]; 1.77% in [8]; 6.53% in [9]; 0.59% in test [10]; 12.3% in [11]; 21.7% in [12]. Moreover, the inhibition in test [13] stood at 62.2%; in [14], 2.87%; in test [15], 9.92%; in test [16] it was 3.09%; in test [17], 12.8%; in test [18] it was 2.35%. Also, the inhibition amounted to 2.43% in test [19] and 2.02% in test [20].
Turning to `COC(=O)c1ccc2c(c1)C(=Cc1cc(Br)c(O)c(Br)c1)C(=O)N2`, the inhibition in test [1] was found to be 7.3%; in test [2], 1.67%; in test [3], 5.36%; in test [4], 5.27%; in test [5], 12.1%; in [6], 3.08%. For the same molecule, the inhibition is 3.5% in [7]; 2.71% in test [8]; 6.28% in [9]; 8.21% in test [10]; 4.79% in test [11]; -1.29% in test [12]. Also, the inhibition in test [13] amounted to 2.73%; in [14], 3.81%; in test [15], 2.04%; in test [16] it was 0.42%; in test [17] it was 5.14%; in test [18], 0.26%. The inhibition worked out at 3.35% in [19] and 2.97% in [20].
For the molecule `Cc1ccc(Nc2ccnc(Nc3cccc(C(N)=O)c3)n2)cc1O`, the inhibition in test [1] amounted to 7.33%; in [2] it was 1.93%; in [3], 4.05%; in test [4], 5.55%; in [5], 3.06%; in test [6], 1.32%. Also, the inhibition in test [7] is 3.83%; in [8] it was 2.46%; in [9] it was 6.79%; in test [10], 1.35%; in test [11], 5.29%; in test [12] it was 7.76%. Besides, the inhibition in [13] is 41.1%; in [14], 0.1%; in test [15], 6.23%; in [16] it was 2.24%; in test [17], 9.72%; in test [18] it was 1.34%. The inhibition in test [19] stood at 4.12%; in [20], 3.21%.

What is called inhibition is the drop in the measured response relative to a control, in per cent.
